We go through one compound from PubChem BioAssay AID623888 (Vanderbilt Specialized Chemistry Center, 2012).

This assay concerns the target Metabotropic glutamate receptor 3 (Rattus norvegicus) (UniProt P31422). As to the kind of experiment: PubChem AID 623888. The note with it: HEK/GIRK rat mGlu3, thallium flux fluorescence, Schild, at 30 µM; % glutamate max: glutamate max response with compound, stronger effect = lower value; glutamate response, % max: at 100 µM (top of the series), compound 30 µM.

Metabotropic glutamate receptor 3 (Rattus norvegicus), sequence (P31422 whole entry, looked up): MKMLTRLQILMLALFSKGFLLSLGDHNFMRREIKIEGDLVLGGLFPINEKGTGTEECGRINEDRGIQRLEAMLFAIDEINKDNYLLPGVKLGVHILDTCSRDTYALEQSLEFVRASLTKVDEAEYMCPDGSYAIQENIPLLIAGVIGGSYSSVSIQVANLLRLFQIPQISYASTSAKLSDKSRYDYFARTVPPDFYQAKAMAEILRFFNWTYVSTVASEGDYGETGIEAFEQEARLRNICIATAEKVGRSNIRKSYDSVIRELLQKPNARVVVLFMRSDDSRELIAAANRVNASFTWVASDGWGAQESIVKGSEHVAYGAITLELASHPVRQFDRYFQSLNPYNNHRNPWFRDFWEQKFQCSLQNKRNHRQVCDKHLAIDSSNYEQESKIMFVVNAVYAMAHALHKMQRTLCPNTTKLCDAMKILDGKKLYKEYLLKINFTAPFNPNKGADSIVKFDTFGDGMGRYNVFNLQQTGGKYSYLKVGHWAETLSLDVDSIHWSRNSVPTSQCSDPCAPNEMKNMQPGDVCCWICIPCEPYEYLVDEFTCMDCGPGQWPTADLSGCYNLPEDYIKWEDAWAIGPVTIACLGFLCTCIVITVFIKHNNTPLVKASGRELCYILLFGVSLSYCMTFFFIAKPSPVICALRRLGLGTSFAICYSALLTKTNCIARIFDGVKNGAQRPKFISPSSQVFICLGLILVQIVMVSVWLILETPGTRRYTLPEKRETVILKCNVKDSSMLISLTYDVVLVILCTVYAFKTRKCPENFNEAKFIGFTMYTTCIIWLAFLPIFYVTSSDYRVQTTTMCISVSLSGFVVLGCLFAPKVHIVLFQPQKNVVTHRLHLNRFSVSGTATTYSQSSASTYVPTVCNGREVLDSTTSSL

With `COc1ccc(C#Cc2ccc(C(=O)N3CCC[C@@H](CO)C3)cc2)cc1`, the % glutamate max was determined as 1.37% and the glutamate response, % max is 2.62.
